# Test results from PubChem BioAssay (NCI).
# The panel holds about 83,000 compounds, 20% with a hit somewhere; the sample as a whole holds those more often.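 Each cell line was grown in a 96-well plate and treated with one concentration of compound for 48 hours. Values below 10 were considered active.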 A number with no mark means an inactive call. Activity calls are given as the source filed them.
# Experiments:
# Assay in all cases: NCI-60 one-dose screen, 48 h (100 = growth as untreated, 0 = no growth, -100 = all killed)
# Conditions in all cases: 10 µM
# T-47D breast = system: T-47D breast
# BT-549 breast = system: BT-549 breast
# MDA-MB-435 melanoma = system: MDA-MB-435 melanoma
# SW-620 colon = system: SW-620 colon
# MCF7 breast = system: MCF7 breast
# HCT-116 colon = system: HCT-116 colon
# HCC-2998 colon = system: HCC-2998 colon
# KM12 colon = system: KM12 colon
# MDA-MB-468 breast = system: MDA-MB-468 breast
Compound,growth (T-47D breast),growth (BT-549 breast),growth (MDA-MB-435 melanoma),growth (SW-620 colon),growth (MCF7 breast),growth (HCT-116 colon),growth (HCC-2998 colon),growth (KM12 colon),growth (MDA-MB-468 breast)
CCCn1c(=O)c2[nH]c(-c3ccc(OCc4nc5ccc(C)cc5[nH]4)cc3)nc2n(CCC)c1=O,-13.2% (active),36.3%,49.1%,27.5%,17.6%,14.6%,61.6%,69.7%,16.7%
N#Cc1c(NC(=O)c2ccc(C(F)(F)F)cc2)sc2c1CCC(=O)C2,-36.9% (active),-80.6% (active),-41.4% (active),-63% (active),-16.9% (active),-46.3% (active),-96.7% (active),-36.3% (active),-71% (active)
C/C(=C\c1ccc(O)cc1O)c1ccc2ccc(O)cc2[o+]1,56%,45.5%,21.4%,44.8%,22.2%,26.9%,61.4%,22.5%,64%
O=c1c2ccccc2nc(COc2ccccc2)n1/N=C/c1ccc(N2CCOCC2)cc1,92.9%,76.8%,99.3%,97.6%,77.6%,52.5%,99.2%,90.7%,117%
COc1ccc(CCN2C(=O)/C(=C/c3csc(C#N)n3)SC2=S)cc1OC,-7.6% (active),24.5%,23.5%,-20.5% (active),-15.9% (active),-69.1% (active),116%,35%,-80.6% (active)
O=C1Nc2ccc(Cl)cc2/C1=C/c1cccc(OCc2ccccc2)c1,12.5%,41.9%,35.4%,45.4%,9.65% (active),17%,50.6%,38.9%,-10.2% (active)
O=C(CSc1nnc(-c2ccc3nc(-c4ccccc4)[nH]c3c2)o1)Nc1ccc(Br)cc1,62.8%,95.9%,63.4%,2.94% (active),28.4%,19.1%,90.2%,53.9%,83.2%
COc1ccc(C(=O)NC(=S)N2CCN(c3ncnc4c3cnn4-c3ccccc3)CC2)cc1,70.3%,88.2%,84.8%,80.5%,54.3%,66.6%,87%,84.4%,61.2%
CC(=C(c1ccc(OCCN2CCCCC2)cc1)c1ccc(OCCN2CCCCC2)cc1)c1ccccc1,-20.3% (active),110%,-66% (active),12.3%,-48.3% (active),14.3%,15.7%,24.4%,37.4%
CN1C(=O)N(C)C2SC(N/N=C/C=C/c3ccccc3)=NC21 (stereo unspecified),61.8%,64.1%,-19.6% (active),63.9%,27.6%,71.6%,85.3%,58%,-4.12% (active)
COc1ccc(C(=O)/C=C/c2ccc(Cl)c(C(F)(F)F)c2)cc1S(N)(=O)=O,-82.6% (active),-82.3% (active),-96.4% (active),-94.7% (active),-93.6% (active),-71.6% (active),-88.3% (active),-43.7% (active),-93.4% (active)
C=C1CC[C@H](C(=C)C)[C@H]2C=C(C)C(=O)C3=C(C(=O)[C@@](C)(O)C3)[C@H]12,-59.3% (active),-43.7% (active),-58% (active),-53.3% (active),-70.5% (active),12.2%,-84.4% (active),-73.9% (active),-69.5% (active)
CC(=O)c1ccc(Nc2nc(SCCC(C)C)nc(-c3ccc(F)cc3)c2C#N)cc1,68.3%,56.7%,73.8%,68.5%,59.6%,22%,83.4%,81.8%,69%
N[C@@H](CSSC[C@H](N)C(=O)Nc1ccc(OCC2CCCC2)cc1)C(=O)Nc1ccc(OCC2CCCC2)cc1,-68.9% (active),-63.5% (active),-100% (active),-84% (active),-73% (active),-35.9% (active),-96.5% (active),-80.6% (active),-93.4% (active)
O=C1Nc2ccc(Cl)cc2/C1=C/c1ccc(OCc2ccccn2)cc1,69%,78.8%,76.9%,47.5%,28.9%,28.5%,105%,78.8%,50.4%
O=c1oc2ccc(-c3ccc(F)cc3F)cc2c(=O)n1-c1ccc(F)cc1,-20.5% (active),-25.8% (active),0.996% (active),10.2%,-4.67% (active),8.96% (active),7.52% (active),-0.662% (active),-29.8% (active)
Brc1ccc(/C=N/Nc2ncnc3sc4c(c23)CCN(Cc2ccccc2)C4)cc1,91.6%,102%,73.5%,35%,42.8%,33.3%,91.4%,50.2%,-7.6% (active)
CN1CCN(c2ccc(C(=O)/C=C/c3cc(C(F)(F)F)ccc3Cl)cc2)CC1,-37.4% (active),-72.6% (active),-56.5% (active),-70.7% (active),-85.3% (active),-61.7% (active),-98.1% (active),-36.5% (active),-97.6% (active)
CC(=O)Nc1ccc(-c2cn(-c3cccc(C(=O)Nc4cc(CN5CCOCC5)cc(C(F)(F)F)c4)c3)nn2)cn1,-71.5% (active),-82.1% (active),-89.1% (active),-72.6% (active),-84% (active),-56.1% (active),-95.6% (active),-42.7% (active),-92.1% (active)
CC1(C)[C@@H](NCO)CC[C@]2(C)[C@H]3C(=O)C=C4[C@@H]5C[C@](C)(CO)CC[C@]5(C)CC[C@@]4(C)[C@]3(C)CC[C@@H]12,63.9%,81.8%,59.9%,35.2%,33.7%,37.8%,40.8%,65.7%,47.2%
COc1ccc2[nH]c(=O)c(CSc3cccc(N)c3)cc2c1,37.5%,75.1%,31.6%,25%,31%,52.5%,44.6%,4.43% (active),34.7%
COc1ccc(NC(=O)Nc2ccc(OCC(=O)N=Nc3c(O)[nH]c4ccc([N+](=O)[O-])cc34)cc2)cc1,32.6%,27.5%,106%,98.3%,38.2%,85.6%,66.6%,18%,30.2%
O=C(CSc1nnc(-c2ccc3nc(-c4ccc(Cl)cc4)[nH]c3c2)o1)Nc1ccc(Br)cc1,53.7%,-69.8% (active),-88% (active),-20.9% (active),-25% (active),-61.9% (active),28.9%,15.6%,-4% (active)
CC(=O)Nc1ccc(-n2cnc3cc(-c4ccc(O)cc4)ccc32)cc1F,29.9%,60.3%,-25.7% (active),28.2%,26.3%,13.9%,33.3%,4.96% (active),-12.3% (active)
COc1ccc(C(=O)/C=C/c2cc(C(F)(F)F)cc(C(F)(F)F)c2)cc1S(N)(=O)=O,-59.8% (active),-65.8% (active),-69.2% (active),-58% (active),-72.5% (active),-59.1% (active),-98.3% (active),-75.4% (active),-95.2% (active)
CCOC(=O)C1=C(N)N(c2ccccc2)C2=C(C(=O)CC(C)(C)C2)C1c1ccc(Cl)cc1 (stereo unspecified),29.5%,43.2%,22%,27.9%,17.4%,18.7%,42.9%,17.9%,33.2%
O=C(CNc1nc(-c2ccccc2)cs1)Nc1ccc([N+](=O)[O-])cc1Cl,12.5%,8.83% (active),44%,23.2%,9.27% (active),21.4%,7.28% (active),29.1%,-30.3% (active)
CCOC(=O)C1=C(N)N(c2ccc(C)cc2)C2=C(C(=O)CC(C)(C)C2)C1c1ccccc1OC (stereo unspecified),97.8%,95.7%,111%,105%,93.5%,103%,106%,108%,101%
CC(=O)C1=C(C)NC(SCC(=O)Nc2ccc(S(=O)(=O)Nc3cc(C)on3)cc2)=NC1c1ccccc1 (stereo unspecified),99.3%,114%,99.6%,106%,87.5%,105%,112%,99.8%,111%
